Source: PubChem BioAssay (NCI)
About 83,000 compounds went through this panel and 20% of them were active in at least one assay; those are over-represented in the sample as a whole.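 Assay: single dose, 48 h. Readout: percent growth (0 = no net growth; negative = cell death). Active: <10.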 Unmarked numbers belong to inactive results. The source made the active and inactive calls.

Key:
Assay in all cases: NCI-60 one-dose screen, 48 h (100 = growth as untreated, 0 = no growth, -100 = all killed)
Conditions in all cases: 10 µM unless noted
NCI-H23 lung = system: NCI-H23 lung
NCI-H226 lung = system: NCI-H226 lung
NCI-H322M lung = system: NCI-H322M lung
HOP-62 NSCLC = system: HOP-62 NSCLC
NCI-H460 lung = system: NCI-H460 lung
HOP-92 NSCLC = system: HOP-92 NSCLC
NCI-H522 lung = system: NCI-H522 lung
A549/ATCC NSCLC = system: A549/ATCC NSCLC
786-0 renal = system: 786-0 renal
COLO 205 colon = system: COLO 205 colon
DU-145 prostate = system: DU-145 prostate
K-562 leukemia = system: K-562 leukemia
MALME-3M melanoma = system: MALME-3M melanoma
MDA-MB-231 breast = system: MDA-MB-231 breast
RXF 393 renal = system: RXF 393 renal
SF-268 CNS = system: SF-268 CNS
SF-295 CNS = system: SF-295 CNS
SF-539 CNS = system: SF-539 CNS
UACC-257 melanoma = system: UACC-257 melanoma
M14 melanoma = system: M14 melanoma

Structure (SMILES)	growth (NCI-H23 lung)	growth (NCI-H226 lung)	growth (NCI-H322M lung)	growth (HOP-62 NSCLC)	growth (NCI-H460 lung)	growth (HOP-92 NSCLC)	growth (NCI-H522 lung)	growth (A549/ATCC NSCLC)	growth (786-0 renal)	growth (COLO 205 colon)	growth (DU-145 prostate)	growth (K-562 leukemia)	growth (MALME-3M melanoma)	growth (MDA-MB-231 breast)	growth (RXF 393 renal)	growth (SF-268 CNS)	growth (SF-295 CNS)	growth (SF-539 CNS)	growth (UACC-257 melanoma)	growth (M14 melanoma)
CCC1S/C(=N\N=C(/C)c2ccc[nH]2)N(c2ccccc2)C1=O (stereo not given)	98.8%	132%	90.8%	108%	104%	70.5%	27.2%	82.6%	117%	127%	122%	72.8%	85.5%	100%	91.4%	109%	120%	119%	104%	115%
O=C(O)c1ccc(-n2cc(/C=N/Nc3ccc(Cl)cc3Cl)c(-c3ccccc3)n2)cc1	84.5%	88.6%	103%	92.2%	102%	106%	78%	97.1%	97.5%	96.7%	93.6%	87.8%	92.3%	81.7%	97.9%	81.8%	74.7%	82%	116%	88.1%
CN1CC=C(c2cc(NC(=O)Nc3ccc(Oc4ccnc(NC(=O)C5CC5)c4)c(F)c3)cc(C(F)(F)F)c2)CC1	-14.8% (active)	4.49% (active)	7.64% (active)	-13.2% (active)	-5.88% (active)	-17% (active)	-49.8% (active)	-6.76% (active)	-6.75% (active)	-26.2% (active)	9.52% (active)	-12.2% (active)	-32.5% (active)	-11.8% (active)	-27.4% (active)	-1.76% (active)	-9.64% (active)	-47.9% (active)	-0.573% (active)	-38.3% (active)
CC(=O)Nc1nc2c(c(N)c1C#N)C(c1cccc(Cl)c1)C1=C(CCCC1=O)N2c1sc2c(c1C#N)CCCC2 (stereo not given)	67%	55.5%	93.3%	67.3%	53.1%	40.1%	21.3%	32.8%	57.6%	59.6%	72.5%	29.8%	83.3%	67.1%	16.2%	66.3%	44%	65%	54.4%	52.2%
Cn1c2ccccc2c2c(OC(=O)c3ccccc3)c3c(nc21)-c1ccccc1C3	86.1%	100%	92.9%	73.1%	105%	91.5%	58.2%	93.1%	96.9%	121%	104%	104%	104%	85.6%	109%	96.4%	100%	102%	95.7%	93.8%
N#Cc1c(-c2ccc(F)cc2)nc(N=Nc2c(O)[nH]c3ccc(Cl)cc23)nc1N1CCOCC1	37.4%	10.5%	46.9%	11.6%	51.8%	-9.97% (active)	53.4%	23.8%	17%	65.5%	40%	62.4%	38%	26.9%	8.65% (active)	41.4%	13.9%	2.98% (active)	57.3%	51.5%
Cc1ccc(CS/C(=C\c2ccc([N+](=O)[O-])cc2)C(=O)c2ccc(F)cc2)cc1	57.2%	67%	103%	83.4%	82.3%	96.2%	-5.69% (active)	85%	76.9%	54.2%	91.2%	-0.821% (active)	83.7%	60.5%	100%	74.6%	79.2%	98.1%	93.3%	40.8%
C=C1C(=O)O[C@H]2[C@H]1CC/C(COC(=O)NCc1nc3ccccc3[nH]1)=C\CC[C@@]1(C)O[C@@H]21	87.2%	88.4%	112%	95%	102%	136%	-43.9% (active)	94.6%	101%	18.8%	80.1%	24.7%	86.8%	90.8%	67.2%	105%	106%	77.9%	94.9%	77.5%
COc1ccc(-c2cn(-c3ccc(Cl)cc3)c(=S)[nH]2)cc1OC	89.6%	63.2%	57.4%	38.4%	37.9%	81.8%	49.4%	72%	1.85% (active)	44.2%	78.5%	75.9%	90.2%	53%	11%	96.1%	68.6%	85.6%	65.8%	4.41% (active)
Cc1c(Cl)cccc1NC(=O)c1sc2nc3c(cc2c1N)COCC3	36.4%	76.1%	60.6%	24.5%	15.6%	36.3%	17.3%	45.9%	25.9%	24.1%	33%	13%	59.4%	49%	13.1%	47.4%	12.9%	11.4%	47.3%	10.8%
Cc1ccn2c3c(c(C(=O)O)c2c1)C(=O)c1ccccc1C3=O	2.03% (active)	114%	6.55% (active)	45.5%	-22.4% (active)	96.8%	82.5%	-39.6% (active)	84.2%	42.1%	-55.7% (active)	85.4%	-62.7% (active)	77.2%	56.9%	80.3%	26.9%	65.8%	56.4%	-43.5% (active)
C=C(C)[C@@H]1CC[C@]2(C(=O)OCCCC[P+](c3ccccc3)(c3ccccc3)c3ccccc3)CC[C@]3(C)[C@H](CC[C@@H]4[C@@]5(C)CC[C@H](OC(=O)C(Cl)Cl)C(C)(C)[C@@H]5CC[C@]43C)[C@@H]12	-16.5% (active)	-78.5% (active)	2.79% (active)	-0.785% (active)	-41.1% (active)	-67.4% (active)	-38.3% (active)	0.629% (active)	-77.9% (active)	-74.4% (active)	14.4%	-35.9% (active)	-85.7% (active)	-49.8% (active)	-80.8% (active)	-15.7% (active)	-76.9% (active)	-44.2% (active)	-61% (active)	-56.1% (active)
COc1c(O)cc2oc3cc(O[C@@H]4OC(C)[C@@H](O)[C@H](O)C4O)c(CC=C(C)C)c(O)c3c(=O)c2c1CC=C(C)C (stereo not given in full)	89.4%	90.1%	107%	110%	90.5%	89.2%	68.5%	80%	101%	114%	103%	74.3%	103%	89.5%	103%	92.7%	93.3%	99%	104%	99.8%
CC(/C=C/c1ccccc1)=N/NC(=O)c1ccncc1	98.2%	104%	99.7%	103%	102%	77.8%	92.9%	93.4%	103%	119%	112%	100%	89.5%	105%	113%	102%	109%	105%	89.8%	101%
Nc1ccccc1NS(=O)(=O)c1ccc(Cl)cc1	94.5%	103%	81.9%	106%	104%	78.8%	85.2%	107%	98%	104%	94.2%	95.9%	87.5%	98.2%	115%	93.5%	101%	95.6%	98.4%	97.1%
C=C1C(=O)O[C@H]2[C@H]1CC/C(COC(=O)NCC(=O)Nc1ccc(OC)c(C(N)=O)c1O)=C\CC[C@@]1(C)O[C@@H]21	95.6%	83.3%	92.2%	85.4%	97%	14.6%	-25.1% (active)	86.3%	58.7%	10.8%	66.4%	8.95% (active)	59.7%	68.2%	16.5%	70.8%	101%	7.54% (active)	53.3%	62.9%
